Measurements as given in PubChem BioAssay AID1159580 (chemical genetic matrix, 2015).
Several values for one entry are separate records, joined by “and”; a condition that tells them apart may be missing. Equal entries are not always repeated. The whole screen tested about 5,500 compounds, of which about 2,000 (36%) were called active. Inconclusive results (about 18%) are left out. Cut-off read from the data, not from the text of the source: active = normalized growth mostly below about 0.91 (no sharp cut-off); inconclusive = no clear call, values can overlap the other calls; inactive = mostly above about 0.92. The list shows a part of the results.

Test: chemical genetic growth profiling, strain panel (AID 1159580);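 note: tested at 20 µM; growth read once vehicle control cultures reached saturation at 30 °C; 1 = growth at the plate median or of vehicle wells; lower values mean less growth of the strain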
Settings: S. cerevisiae deletion strains, growth OD

Measured: normalized growth

Oc1ccc2c3c1OC1[C@@H](O)CC[C@@]4(O)[C@@H](C2)N(CC2CCC2)CC[C@]314 (stereo partly specified)
inactive: locus YAL013W, strain DEP1, stronger effect = lower value 1.01 | locus YAL021C, strain ccr4, stronger effect = lower value 0.987 | locus YAL026C, strain drs2, stronger effect = lower value 1.02 | locus YAL030W, strain snc1, stronger effect = lower value 0.981 | locus YBL061C, strain skt5, stronger effect = lower value 0.997 | locus YBR009C, strain hhf1, stronger effect = lower value 1.01 | locus YBR021W, strain FUR4, stronger effect = lower value 1.02 | locus YBR023C, strain chs3, stronger effect = lower value 0.993 | locus YBR171W, strain sec66, stronger effect = lower value 0.974 | locus YBR229C, strain ROT2, stronger effect = lower value 1.02 | locus YBR231C, strain swc5, stronger effect = lower value 0.997 | locus YBR279W, strain paf1, stronger effect = lower value 0.999 | locus YCL011C, strain gbp2, stronger effect = lower value 1.01 | locus YCL016C, strain dcc1, stronger effect = lower value 1.02 | locus YCL029C, strain bik1, stronger effect = lower value 1.03 | locus YCL061C, strain MRC1, stronger effect = lower value 1 | locus YCL069W, strain vba3, stronger effect = lower value 0.993 | locus YCR088W, strain abp1, stronger effect = lower value 1.01 | locus YDL005C, strain med2, stronger effect = lower value 0.989 | locus YDL035C, strain GPR1, stronger effect = lower value 1.02 | locus YDL040C, strain nat1, stronger effect = lower value 1 | locus YDL074C, strain BRE1, stronger effect = lower value 1.04 | locus YDL101C, strain DUN1, stronger effect = lower value 1.02 | locus YDL134C, strain PPH21, stronger effect = lower value 1.02 | locus YDL185W, strain tfp1, stronger effect = lower value 1.02 | locus YDL192W, strain arf1, stronger effect = lower value 1.02 | locus YDR001C, strain nth1, stronger effect = lower value 1.02 | locus YDR069C, strain doa4, stronger effect = lower value 1 | locus YDR101C, strain arx1, stronger effect = lower value 1.01 | locus YDR137W, strain rgp1, stronger effect = lower value 1.01 | locus YDR150W, strain NUM1, stronger effect = lower value 1.02 | locus YDR159W, strain sac3, stronger effect = lower value 0.987 | locus YDR162C, strain NBP2, stronger effect = lower value 1.02 | locus YDR195W, strain ref2 0.974 | locus YDR297W, strain sur2, stronger effect = lower value 1.01 | locus YDR318W, strain mcm21, stronger effect = lower value 1.02 | locus YDR334W, strain swr1, stronger effect = lower value 0.994 | locus YDR335W, strain msn5, stronger effect = lower value 1 | locus YDR388W, stronger effect = lower value 1.01 | locus YDR392W, strain spt3, stronger effect = lower value 1.01 | locus YDR502C, strain sam2, stronger effect = lower value 1.02 | locus YEL003W, strain gim4, stronger effect = lower value 1 | locus YEL037C, strain rad23, stronger effect = lower value 0.988 | locus YEL061C, strain CIN8 (second series), stronger effect = lower value 0.99 | locus YEL061C, strain CIN8, stronger effect = lower value 1.01 | locus YER015W, strain faa2, stronger effect = lower value 0.996 | locus YER016W, strain bim1, stronger effect = lower value 1.01 | locus YER110C, stronger effect = lower value 1.02 | locus YER111C, strain swi4, stronger effect = lower value 0.997 | locus YER155C, strain BEM2 (second series), stronger effect = lower value 0.963 | locus YER155C, strain BEM2, stronger effect = lower value 1.01 | locus YER167W, strain BCK2, stronger effect = lower value 1.02 | locus YFR010W, strain ubp6, stronger effect = lower value 0.978 | locus YGL078C, strain dbp3, stronger effect = lower value 1.01 | locus YGL086W, strain mad1, stronger effect = lower value 1.01 | locus YGL167C, strain pmr1, stronger effect = lower value 0.99 | locus YGL173C, strain kem1, stronger effect = lower value 0.98 | locus YGL227W, strain vid30, stronger effect = lower value 0.986 | locus YGL240W, strain doc1, stronger effect = lower value 1.01 | locus YGL248W, strain PDE1, stronger effect = lower value 1.02 | locus YGL253W, strain hxk2, stronger effect = lower value 1.01 | locus YGR078C, strain PAC10, stronger effect = lower value 1.03 | locus YGR135W, strain pre9, stronger effect = lower value 1.01 | locus YGR229C, strain SMI1, stronger effect = lower value 1.03 | locus YGR252W, strain gcn5, stronger effect = lower value 0.984 | locus YHR013C, strain ard1, stronger effect = lower value 0.973 | locus YHR027C, strain rpn1, stronger effect = lower value 0.996 | locus YHR030C, strain SLT2, stronger effect = lower value 1.02 and 0.983 | locus YHR079C, strain IRE1 (second series), stronger effect = lower value 1.02 | locus YHR079C, strain IRE1, stronger effect = lower value 0.966 | locus YHR094C, strain hxt1, stronger effect = lower value 1.01 | locus YHR129C, strain ARP1, stronger effect = lower value 1 | locus YHR142W, strain chs7, stronger effect = lower value 1.01 | locus YHR200W, strain rpn10, stronger effect = lower value 1.01 | locus YIL066C, strain RNR3, stronger effect = lower value 1.02 | locus YIL073C, strain SPO22, stronger effect = lower value 1.07 | locus YIL125W, strain kgd1, stronger effect = lower value 1.01 | locus YIR030C, strain dcg1, stronger effect = lower value 1.01 | locus YJL092W, strain hpr5, stronger effect = lower value 0.99 | locus YJL095W, strain BCK1 (second series), stronger effect = lower value 0.985 | locus YJL095W, strain BCK1, stronger effect = lower value 1.03 and 0.981 | locus YJL115W, strain asf1, stronger effect = lower value 0.974 | locus YJL129C, strain trk1, stronger effect = lower value 0.974 | locus YJL134W, strain LCB3, stronger effect = lower value 1.01 | locus YJL154C, strain vps35, stronger effect = lower value 0.999 | locus YJL164C, strain tpk1, stronger effect = lower value 1.01 | locus YJL166W, strain qcr8, stronger effect = lower value 0.986 | locus YJL168C, strain set2, stronger effect = lower value 1.01 | locus YJL187C, strain SWE1 (second series), stronger effect = lower value 1.03 | locus YJR043C, strain POL32, stronger effect = lower value 1.04 | locus YJR066W, strain TOR1, stronger effect = lower value 0.905
